# Shn3 3UTR inh: inhibitors of Schnurri-3 3'UTR reporter in osteoblasts | 360,000 tested, 0.52% active | Clone20 osteoblast Shn3 3'UTR firefly luciferase, 24 h | inhibition, % at 12.5 µM;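 active = mean inhibition of at least 75% with every replicate also reaching 75%; inconclusive = mean inhibition at least 75% but some replicate below; inactive = mean inhibition below 75%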;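 note: 0% = median of neutral control wells and 100% = pilot-screen positive control compound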
# LMP1 NFkB inh: Epstein-Barr LMP1 NF-kappaB reporter inhibition. inhibition, % at 12.5 µM. 350,000 tested, 0.69% active. AID 504558. LMP1-induced NF-kappaB luciferase reporter cells, luminescence; in the data active = inhibition above about 41%; inconclusive = no clear call, values can overlap the other calls;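 note: 0% = neutral control wells and 100% = reference inhibitor control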
# LGR2 antag: inhibitors of bursicon-induced Drosophila LGR2 receptor cAMP signaling; HEK293 LGR2, CRE-luciferase, bursicon-stimulated, 4 h; 380,000 tested, 0.35% active; inhibition, % at 9.99 µM; AID 720647;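 active = drop in luminescence signal, shown as inhibition above about 50% in the replicate tests, limit read from the data, passing the limit was not always enough; inconclusive = probably only some replicates passing the limit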;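 note: agonist challenge used bursicon conditioned medium at about half maximal strength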
# PAX8 inh HTS: inhibitors of PAX8 transcriptional activity in RMG-I cells; RMG-I TPO-luciferase reporter, SteadyGlo, 24 h; inhibition, % at 12.6 µM; 360,000 tested, 1.2% active; AID 652154;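 active = mean replicate inhibition at least 60% with every replicate also reaching 60%; inconclusive = only one of the two criteria is met; inactive = mean below 60% and not all replicates reaching 60%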;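 note: luciferase light reporting Pax8 driven TPO promoter activity; plate controls were median of neutral control wells for no effect and mitoxantrone controls for full effect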
# EWS-Fli inh: inhibitors of EWS/Fli oncoprotein transcriptional activity. A673 NR0B1-luciferase reporter, viability-normalised. 350,000 tested, 0.67% active. inhibition, % at 12.6 µM;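 active = mean inhibition of at least 50% after viability correction, with every replicate also passing that limit; inconclusive = mean reaches 50% but only one of two replicates passes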;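 note: firefly luciferase signal divided by Alamar Blue viability fluorescence both relative to DMSO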
# MITF TRPM1 inh: inhibitors of MITF-driven TRPM1 promoter in melanoma cells; 330,000 tested, 0.83% active; inhibition, % at 12.5 µM; SK-MEL-5 TRPM1 promoter luciferase, 24 h;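 active = mean inhibition across replicates of 60% or more, whatever share of single replicates reaches that level; inconclusive = some that reach 60%, reason not given; inactive = mean inhibition across replicates below 60%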
# * hit, by the source's call; ? = inconclusive; · = no result given. Rows were chosen to be rich in hits. Some 2.2% of all compounds tested hit in one or more screens of this group.
SMILES,Shn3 3UTR inh,LMP1 NFkB inh,LGR2 antag,PAX8 inh HTS,EWS-Fli inh,MITF TRPM1 inh
C#CC[N+](C)(C)CCCCCCCCCC,43,14,·,20,6,12
C[C@H]1CN([C@@H](C)CO)S(=O)(=O)c2ccc(-c3ccccc3F)cc2O[C@H]1CN(C)Cc1ccncc1,·,·,11,·,23,·
C[C@H](CO)N1C[C@H](C)[C@@H](CN(C)C(=O)Nc2ccccc2)Oc2ncc(-c3cccnc3)cc2C1=O,·,·,-13,1,-2,·
N#C[C@@H]1[C@H](c2ccc(C#CC3CCCCC3)cc2)[C@H](CO)N1S(=O)(=O)c1ccccc1,·,·,-6,84*,14,·
O=C(Nc1ccc2nc3n(c(=O)c2c1)CCCC3)c1cccc([N+](=O)[O-])c1,-18,0,-17,-23,·,-16
CCCCn1nc(C(=O)Nc2cc(C(F)(F)F)ccc2N2CCOCC2)ccc1=O,36,-2,5,93*,14,19
C[C@@H]1CN([C@@H](C)CO)C(=O)c2cc(-c3cccc(C(=O)N(C)C)c3)cnc2O[C@H]1CN(C)C,·,·,7,·,-5,·
CCC(=O)Oc1ccc2c(C)cc(=O)oc2c1C(=O)CC,6,-1,-10,18,-2,-3
O=C(NC1CCCCC1)C(c1cccnc1)N(C(=O)CCl)c1cccc(Cl)c1 (configuration not stated),-7,19,-11,29,58*,83*
CN(C)c1ccc(/C=N/Nc2cccc(C(=O)O)c2)cc1,92*,61*,87*,-22,4,84*
O=[N+]([O-])c1cc(/C=N\O)ccc1Oc1ccc(F)cc1,-18,65*,-11,-24,-2,-8
COc1ccc(OC)c(CN2C(=O)c3ccccc3C2c2nnnn2-c2ccc3c(c2)OCCO3)c1 (configuration not stated),·,·,-10,21,52*,·
CCN1CCN(c2ccc(NC(=O)c3ccc([N+](=O)[O-])o3)cc2Cl)CC1,68,-37,-37,83*,33,71*
CNc1ncnc(Sc2nc(N)nc3nc[nH]c23)c1[N+](=O)[O-],-3,0,7,95*,64*,71*
Cc1ccc(S(=O)(=O)Nc2ccc3c(c2)C(=O)N([C@H](C)CO)C[C@H](C)[C@H](CN(C)C(=O)Cc2ccccc2)OCCCC[C@H](C)O3)cc1,·,·,2,11,9,·
CCC[C@@H](CN1CCC[C@H]1CN1C(N)=NC[C@H]1C(C)C)N1C[C@@H]([C@H](C)CC)N(CCCC2CCCC2)C1=N,-1,-6,0,12,5,-13
CCC(=O)N(C)C[C@H]1Oc2cc(C#CCC3CCCC3)ccc2S(=O)(=O)N([C@@H](C)CO)C[C@@H]1C,·,·,0,17,?,·
C[C@@H]1CCCCO[C@@H](CN(C)S(=O)(=O)c2ccc(Cl)cc2)[C@H](C)CN([C@@H](C)CO)C(=O)c2cc(NS(=O)(=O)c3ccc(Cl)cc3)ccc2O1,·,·,6,78*,2,·
CCOc1ccc(CNc2nnnn2C)cc1,10,-8,10,-1,-16,-7
O=C(C[C@@H]1CC[C@H](NC(=O)c2ccc3c(c2)OCO3)[C@H](CO)O1)NC1Cc2ccccc2C1,·,·,-1,0,0,·
O=C(CCl)N1CCCC1c1ccc2c(c1)OCCO2 (configuration not stated),-8,-31,8,-27,15,90*
Cc1cccc2cc(C#N)c(SCC(=O)N3CC(=O)Nc4ccccc43)nc12,28,-49,·,·,·,65*
Cc1c(Cl)sn(-c2ccc(Cl)cc2)c1=O,91*,11,43,33,65*,97*
COc1ccc(N2C(=O)CC(c3cc(OC)c(OC)c(OC)c3)CC2=O)cc1,·,-4,·,15,25,15
CN(C)c1ccc(Nc2nc(N)c3ccccc3n2)cc1,23,70*,89*,78*,77*,53
SMILES,Shn3 3UTR inh,LMP1 NFkB inh,LGR2 antag,PAX8 inh HTS,EWS-Fli inh,MITF TRPM1 inh
CCCC(=O)N1CCC2(CC1)CN(C(=O)Nc1c(C)noc1C)[C@H](CO)c1c2c2ccc(OC)cc2n1C,·,·,-2,·,-6,·
C[C@H](CO)N1C[C@H](C)[C@H](CN(C)Cc2ccc(C(=O)Nc3ccccc3N)cc2)Oc2c(NS(=O)(=O)c3ccccc3)cccc2C1=O,·,·,-14,29,-5,·
O=C(C[n+]1cc(-c2ccccc2)n2c1CCC2)c1cccs1,2,-1,30,23,-3,12
O=C(CCCN1C(=O)/C(=C/c2ccccc2OC(F)F)SC1=S)Nc1cccnc1,-16,23,44,98*,-4,0
CC1(C)CC(=O)C(CC2=C(O)CC(C)(C)CC2=O)=C(O)C1,12,66*,·,·,·,1
CCC[C@H](CN[C@@H](CNC)[C@H](C)CC)NCCc1cc(C(F)(F)F)cc(C(F)(F)F)c1,58,-17,63*,97*,52*,103*
CN(C)CCNC(=O)/C(=C/c1ccc(-c2cccc(Cl)c2)o1)NC(=O)c1ccccc1,-3,6,9,-12,·,10
CCOc1ccc(C(=O)Nc2cccc(C(=O)O)c2C)cc1Cl,8,15,70*,36,23,67*
CN1C(=O)c2cc(NC(=O)Cc3ccccc3)ccc2OC[C@@H]2O[C@H](CC(=O)NCc3ccc(Cl)cc3)CC[C@H]21,·,·,12,18,-7,·
O=C(OCn1ncc(Cl)c(Cl)c1=O)c1cccc(C(F)(F)F)c1,97*,0,·,·,·,94*
C/C=C(\C)C(=O)Nc1cccc(C2=NOC3(C2)C[C@@H](C(N)=O)N(C(=O)c2cc([N+](=O)[O-])cc([N+](=O)[O-])c2C)C3)c1 (some centres not stated),3,7,2,13,6,3
C[C@@H]1CN([C@@H](C)CO)C(=O)c2cc(C#CCc3ccccc3)cnc2O[C@H]1CN(C)Cc1cccc(F)c1,·,·,14,·,11,·
O=C(N/N=C/c1ccco1)c1ccc(N2CCCC2=O)cc1,-31,-2,-2,-37,·,-9
CCCCOc1ccc(/C=N/Nc2cc(N3CCOCC3)nc(C)n2)cc1,14,-11,10,6,13,-16
COc1ccc(/C=N/Nc2cc(C)nc3c(C)cccc23)cc1,-4,-4,3,16,67*,79*
COc1ccc(NC(=O)Cn2nnc(C(=O)NCCc3ccccc3)c2N)c(OC)c1,-20,4,-6,-7,·,-7
CN1c2ccc(-c3ccc(F)cc3)cc2[C@@H]2[C@@H](CCN2S(=O)(=O)c2ccc(F)cc2)[C@H]1CO,·,·,18,-4,8,·
CN=c1sc2c(n1C)C(=O)c1ccccc1C2=O,3,4,-5,-5,-2,93*
COC(=O)c1cc(C(=O)N2CCN(c3ncccn3)CC2)cc([N+](=O)[O-])c1,-8,-2,-4,6,-6,-4

# High-throughput results deposited in PubChem by Broad Institute.
